Results taken from PubChem BioAssay (Tox21).
Unmarked numbers belong to inactive results. Results filed as inconclusive are left out. Entries that show only a call come without a potency. Calls of active or inactive are those of the source. Unless noted, calls follow the shape of the dose curve; as a rule, active = well fitted curve in the direction sought with a large enough effect in the repeat runs; inconclusive = weak or mixed curves; inactive = no such curve, though single readings can be large; an effect the other way counts as inactive or inconclusive.

Tests used:
[1] = qHTS assay to identify small molecule antagonists of the estrogen receptor alpha (ER-alpha) signaling pathway using the BG1 cell line in the presence of 0.1 nM 17-beta-estradiol - cell viability counter screen (AID 1259241); conditions: VM7Luc4E2 (BG1) viability, CellTiter-Fluor protease, 22 h, 0.1 nM estradiol agonist added; series mostly up to 92.4 µM; also: nearly all actives have a fitted effect of over 40% in size
Outline: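 Estradiol-stimulated (0.1 nM) VM7Luc4E2 cells exposed to compounds 22 hr; viability measured by fluorescence of cleaved CellTiter-Fluor substrate after 30 min.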

[2] = qHTS assay to identify small molecule antagonists of the androgen receptor (AR) signaling pathway using the MDA cell line in the presence of 0.5 nM R1881 - cell viability counter screen (AID 1259242); conditions: MDA-kb2 viability, CellTiter-Fluor protease fluorescence, 16 h; series mostly up to 92.4 µM; also: nearly all actives have a fitted effect of over 45% in size
Outline: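 Cells seeded at 3,000/well and allowed 5 hr at 37C, 0% CO2 before compound transfer and R1881 (0.5 nM final) addition; 16 hr later, live-cell protease fluorescence indicated cytotoxicity.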

[3] = target: Estrogen receptor (Homo sapiens) (UniProt P03372); assay: qHTS assay to identify small molecule antagonists of the estrogen receptor alpha (ER-alpha) signaling pathway using the BG1 cell line in the presence of 0.1 nM 17-beta-estradiol (AID 1259244); conditions: VM7Luc4E2 (BG1) ERE-luciferase, antagonist mode, 0.1 nM E2, 22 h; series mostly up to 92.4 µM; also: nearly all actives have a fitted effect of over 50% in size; also: potency is read from the fitted curve at half-maximal effect
Chain of Estrogen receptor (Homo sapiens) (P03372 whole entry, looked up): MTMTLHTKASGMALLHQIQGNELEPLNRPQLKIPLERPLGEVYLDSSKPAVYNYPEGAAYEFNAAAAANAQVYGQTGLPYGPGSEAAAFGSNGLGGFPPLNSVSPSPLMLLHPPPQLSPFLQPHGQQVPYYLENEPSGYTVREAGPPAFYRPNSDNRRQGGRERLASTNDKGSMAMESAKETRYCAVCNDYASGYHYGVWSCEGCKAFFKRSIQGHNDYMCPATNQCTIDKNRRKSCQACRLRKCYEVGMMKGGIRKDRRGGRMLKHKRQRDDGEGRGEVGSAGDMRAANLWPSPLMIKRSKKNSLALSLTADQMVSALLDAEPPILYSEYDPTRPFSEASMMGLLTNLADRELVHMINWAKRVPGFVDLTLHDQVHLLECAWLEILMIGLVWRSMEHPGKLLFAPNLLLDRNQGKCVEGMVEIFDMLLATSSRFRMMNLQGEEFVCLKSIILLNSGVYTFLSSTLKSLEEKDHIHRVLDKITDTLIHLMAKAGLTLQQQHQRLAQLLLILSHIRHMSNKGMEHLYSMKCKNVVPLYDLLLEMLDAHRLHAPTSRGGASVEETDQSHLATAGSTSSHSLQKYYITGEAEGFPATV
Outline: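 Luciferase signal from VM7Luc4E2 ERE-reporter cells, co-dosed with test compound and 0.1 nM final 17beta-estradiol for 22 h, read with ONE-Glo.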

[4] = qHTS assay to identify small molecule HDAC inhibitors (AID 1259364); conditions: HCT-116 HDAC-Glo I/II luminescence, 2 h; series mostly up to 92.4 µM;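 also: wild-type HCT-116 cells with endogenous class I/II HDAC activity; top concentration of the series differs between compounds; nearly all actives have a fitted effect of over 45% in size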
Outline: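 HCT-116 wt cells, 1,500/well, overnight attach. Compounds (DMSO) 2 h, 37 °C. HDAC-Glo I/II, 30 min RT. Luminescence.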

[5] = qHTS assay to identify small molecule HDAC inhibitors - cell viability counter screen (AID 1259365); conditions: HCT-116 viability, CellTiter-Glo ATP luminescence, 2 h; series mostly up to 92.4 µM; also: nearly all actives have a fitted effect of over 50% in size
Outline: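 After overnight seeding at 1,500 cells per well, wild-type HCT-116 cultures took up compounds in DMSO for 2hr at 37 C. Viable cell content came from luminescence with CellTiter-Glo.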

[6] = qHTS assay to identify small molecule agonists of the sonic hedgehog signaling (Shh) pathway - cell viability counter screen (AID 1259366); conditions: NIH/3T3 Gli1-Luc viability, CellTiter-Fluor, 24 h; series mostly up to 92.4 µM; also: nearly all actives have a fitted effect of over 50% in size; also: potency is read from the fitted curve at half-maximal effect
Outline: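 Same-well cytotoxicity read. Gli1-Luc reporter 3T3 cells; compounds 24hr, 37C/5% CO2; CellTiter-Fluor fluorescence.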

[7] = qHTS assay to identify small molecule agonists of the sonic hedgehog signaling (Shh) pathway (AID 1259368; calls by dose curve;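 also: NIH/3T3-derived 3T3Gli1-Luc cells carrying a stable Gli1-driven firefly luciferase reporter; nearly all actives have a fitted effect of over 15% in size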); conditions: NIH/3T3 Gli1-Luc reporter, luciferase, 24 h; series mostly up to 92.4 µM
Outline: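 Following a 24 hr incubation with DMSO-dissolved compounds at 37 C, 5% CO2, Gli1-Luc NIH/3T3-derived cells received luciferase reagent for 30 min at room temperature prior to luminescence measurement.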

[8] = qHTS assay to identify small molecule antagonists of the sonic hedgehog signaling (Shh) pathway - cell viability counter screen (AID 1259367); conditions: NIH/3T3 Gli1-Luc viability, CellTiter-Fluor, 24 h; series mostly up to 92.4 µM; also: nearly all actives have a fitted effect of over 55% in size
Outline: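 Tox21 library chemicals were tested on a Gli1-Luc NIH/3T3 clone (2,000 cells/well) stimulated by conditioned medium; viability was quantified as fluorescence from CellTiter-Fluor reagent added at 23 hr.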

[9] = qHTS assay to identify small molecule phospholipidosis (PLD) inducers (AID 1259344; active = well fitted curve in the direction sought with a large enough effect; an effect the other way counts as inactive or inconclusive); conditions: HepG2 phospholipidosis, LipidTOX Red imaging, 24 h; series mostly up to 38.3 µM
Outline: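 Image-based: LipidTOX Red pit count/intensity per well and per cell; HepG2, 24 h compound at 37 C, PFA fixation, Hoechst counterstain.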

| Structure (SMILES) | Potency [1] | outcome [2] | Potency [3] | Potency [4] | outcome [5] | Potency [6] | Potency [7] | Potency [8] | outcome [9] | activity change, negative = cytotoxicity [1] | viability change, negative = cytotoxic [2] | activity change, negative = inhibition [3] | activity change, negative = inhibition [4] | activity change [7] |
| --- | --- | --- | --- | --- | --- | --- | --- | --- | --- | --- | --- | --- | --- | --- |
| NNS(=O)(=O)c1ccc(Oc2ccc(S(=O)(=O)NN)cc2)cc1 | inactive | inactive | inactive | inactive | inactive | inactive | inactive |  |  |  |  |  |  |  |
| CCOC(=O)C(Br)c1ccccc1 (stereo not drawn) | inactive | inactive | inactive | inactive | inactive | inactive | inactive | inactive |  |  |  |  |  |  |
| O=C(Cl)c1cccc([N+](=O)[O-])c1 | inactive | inactive | inactive | inactive |  | inactive | inactive | inactive |  |  |  |  |  |  |
| O=Cc1ccc(F)c(Br)c1 | inactive | inactive | inactive | inactive | inactive | inactive | inactive | inactive |  |  |  |  |  |  |
| C[C@]12C(=O)OC(=O)[C@H]1[C@H]1C=C[C@@H]2C1 | inactive | inactive | inactive | inactive | inactive |  | inactive |  |  |  |  |  |  |  |
| CCC/C=C/CO | inactive | inactive | inactive | inactive |  | inactive | inactive | inactive |  |  |  |  |  |  |
| CC(C)(C)C1CCCCC1=O (stereo not drawn) | inactive | inactive | inactive | inactive | inactive | inactive | inactive | inactive |  |  |  |  |  |  |
| CCCOCCC | inactive | inactive | inactive | inactive |  | inactive | inactive | inactive |  |  |  |  |  |  |
| CC(C)C(=O)OC/C=C/c1ccccc1 | inactive | inactive | inactive | inactive | inactive | inactive | inactive | inactive |  |  |  |  |  |  |
| CCOC(=O)C1CC(=O)C(=C(O)C2CC2)C(=O)C1 (stereo not drawn) | inactive | inactive | inactive | inactive | inactive | inactive | inactive |  |  |  |  |  |  |  |
| COC(=O)N[C@H](C(=O)N[C@@H](Cc1ccccc1)[C@@H](O)CN(Cc1ccc(-c2ccccn2)cc1)NC(=O)[C@@H](NC(=O)OC)C(C)(C)C)C(C)(C)C | inactive | inactive | inactive | inactive | inactive |  | inactive |  |  |  |  |  |  |  |
| CC/C=C\CCOC(=O)C(C)C | inactive | inactive | inactive | inactive |  | inactive | inactive | inactive |  |  |  |  |  |  |
| Clc1cccc(-c2cc(Cl)cc(Cl)c2)c1 | inactive | inactive | inactive | inactive | inactive | inactive | inactive | inactive |  |  |  |  |  |  |
| O=C1CCN(c2ccccc2)N1 | inactive | inactive | inactive | inactive | inactive | inactive | inactive | inactive |  |  |  |  |  |  |
| COc1cc(C)ccc1C(C)C | inactive | inactive | inactive | inactive | inactive | inactive | inactive | inactive |  |  |  |  |  |  |
| CCCCCCCCOC(=O)CCCCCCCCC(=O)OCCCCCCCC | inactive | inactive | inactive | inactive | inactive | inactive | inactive | inactive |  |  |  |  |  |  |
| CCc1cc(Cl)c(OC)c(C(=O)NC[C@@H]2CCCN2CC)c1O | inactive | inactive | inactive | inactive | inactive | inactive | inactive |  |  |  |  |  |  |  |
| ICCc1ccccc1 | inactive | inactive | 67.2 µM (active) | inactive | inactive |  | inactive |  |  |  |  |  |  |  |
| C=CCCCCCCCCO | inactive | inactive | inactive | inactive | inactive | inactive | inactive | inactive |  |  |  |  |  |  |
| O=S(=O)(O)C(F)(F)F | inactive | inactive | inactive | inactive | inactive | inactive | inactive |  |  |  |  |  |  |  |
| CC(C)O | inactive | inactive |  | inactive | inactive |  | inactive |  | inactive |  |  |  |  |  |
| CN(C)C(=O)NC1(c2ccccc2)CCN(CCC[C@]2(c3ccc(Cl)c(Cl)c3)CCCN(C(=O)c3ccccc3)C2)CC1 |  |  |  |  |  | 13 µM (active) |  |  |  | 3.34% [at 19 µM] | -6.41% [at 19 µM] | 3.38% [at 19 µM] | -4.11% [at 19 µM] | -5.82% [at 18.9 µM, hits give high values] |
| Cc1cn([C@@H]2O[C@H](CO)[C@@H](O)[C@@H]2F)c(=O)[nH]c1=O | inactive | inactive |  | inactive | inactive | inactive | inactive | inactive |  |  |  |  |  |  |
| CCOC(=O)c1ccccc1O | inactive | inactive |  | inactive |  | inactive | inactive | inactive | inactive |  |  |  |  |  |
| O=c1[nH]cnc2c1ncn2[C@@H]1O[C@H](CO)[C@@H](O)[C@H]1O | inactive | inactive |  | inactive |  | inactive | inactive |  | inactive |  |  |  |  |  |
